33 compounds from PubChem BioAssay (EPA / NIEHS) can be followed below.

Structures are written as SMILES. Inconclusive results are not listed. Activity calls are given as the source filed them. The calls were made as follows: active = hit-call score of the fitted dose curve at least 0.9, where 1 is the maximum; inconclusive = response in the unintended direction; inactive = score below 0.9.

Sequence of Glyceraldehyde-3-phosphate dehydrogenase (Homo sapiens) (P04406 whole entry, looked up): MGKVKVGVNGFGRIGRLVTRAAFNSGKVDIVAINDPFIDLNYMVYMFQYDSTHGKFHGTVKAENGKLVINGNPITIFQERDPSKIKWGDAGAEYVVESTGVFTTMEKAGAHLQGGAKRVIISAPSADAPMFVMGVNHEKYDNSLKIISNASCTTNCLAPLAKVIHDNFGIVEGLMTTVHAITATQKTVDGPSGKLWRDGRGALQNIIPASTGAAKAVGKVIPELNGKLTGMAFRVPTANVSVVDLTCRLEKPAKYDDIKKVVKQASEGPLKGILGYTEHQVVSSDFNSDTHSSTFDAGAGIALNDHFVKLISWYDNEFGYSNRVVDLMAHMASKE

Read-out in this test: Glyceraldehyde-3-phosphate dehydrogenase (Homo sapiens) (UniProt P04406)
The experiment in a line: CLD_GAPDH_6hr: CellzDirect (CLD) Gene Expression Assay for Baseline Control (Glyceraldehyde 3-phosphate dehydrogenase) at 6 hours (AID 2283681).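 Also: active means increased signal relative to DMSO vehicle.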 How it is done:
CLD_6hr is a cell-based, multiplexed-readout assay that uses hepatocyte, a human liver primary cell, with measurements taken at 6 hours after chemical dosing in a 96-well plate.CLD_GAPDH_6hr is one of 16 assay component(s) measured or calculated from the CLD_6hr assay. It is designed to make measurements of mRNA induction, a form of inducible reporter, as detected with chemiluminescence signals by Quantitative Nuclease Protection Assay (qNPA) technology.Data from the assay component CLD_GAPDH_6hr was analyzed at the endpoint, CLD_GAPDH_6hr, in the positive analysis fitting direction relative to DMSO as the negative control and baseline of activity. Using a type of inducible reporter, gain-of-signal activity can be used to understand changes in the reporter gene as they relate to the gene GAPDH. Furthermore, this assay endpoint can be referred to as a secondary readout, because this assay has produced multiple assay endpoints where this one serves a background control function. To generalize the intended target to other relatable targets, this assay endpoint is annotated to the background measurement intended target family, where subfamily is baseline control.
Human hepatocyte cultures were treated daily for two consecutive days with fresh dosing solutions containing appropriate concentrations of the 320 ToxCast chemicals (chemical identities were blinded to CellzDirect and other ToxCast collaborators), vehicle control (0.2% DMSO), and positive control inducers as summarized in Table 1. Due to the large number of treatment groups and chemicals examined, the ToxCast chemicals were divided into two groups (spanning two independent cultures of hepatocytes from separate donor preparations (Hu778: ToxCast plates 1 and 2; Hu776: ToxCast plates 3 and 4). Each preparation of human hepatocyte cultures was treated with respective vehicle control, medium only control, set of six positive controls/reference chemicals for the five hepatic receptor pathways, and a subset of eight of the ToxCast chemicals (indoxacarb, pyrithiobac-sodium, norflurazon, cyhalofop-butyl, methomyl, thiram, acetochlor, and propiconazole). These replicate data, coupled with internal replicates designed within the blinded ToxCast chemical library, provided additional data to evaluate interindividual differences between hepatocyte preparations and their potential impact on chemical profiles.Cell morphology and integrity were evaluated using phase-contrast microscopy as an indicator of hepatocyte cell health (Tyson & Green, 1987). Cultures for each treatment group (i.e., media, vehicle [0.2% DMSO], positive control inducers [multiple concentrations], and the ToxCast chemicals [multiple concentrations]) were observed and cell morphology was assessed relative to vehicle control cultures at each harvest time point (0, 6, 24, or 48 h). […] Images were evaluated at the conclusion of the study to assess changes in cell integrity and account for the effects of chemical exposure on uncharacteristic changes in concentration-dependent gene expression profiles. The results from these determinations of apparent cytotoxicity were annotated (yes/no) alongside the corresponding qNPA data for reference.At the conclusion of each treatment period, hepatocyte cultures (96-well) were washed with 1 volume of HBSS, lysed by addition of 25 ul ArrayPlate lysis buffer (HTG, Tucson, AZ), and 70 ul/well of Denaturation Oil, denatured by incubation at 95C for 10 min, and frozen at approximately -70C until analysis by nuclease protection assay (qNPA) (Roberts et al., 2007). For qNPA analysis, cell lysates were thawed at 50C for approximately 30 min, qNPA probes were added, and samples were incubated at 95C for 10 min to begin the detection process by denaturing the target RNA, dissociating the duplexes and secondary structure hybridization. At the conclusion of the hybridization period, S1 nuclease reagent was added to each sample to digest all nonprotected nucleotides at 50C for 60-90 min. […]
Take `O=C(O)CCCOc1ccc(Cl)cc1Cl`: the compound was called inactive.

Turning to `COc1cc(OC)nc(NC(=O)NS(=O)(=O)c2cc(NC=O)ccc2C(=O)N(C)C)n1`, the outcome was inactive.

Regarding `O=[N+]([O-])c1c(Cl)c(Cl)c(Cl)c(Cl)c1Cl`, the result was inactive.

For `O=C(O)COc1ccc(Cl)cc1Cl`, the compound was called inactive.

Turning to `CCC(C)(C)C(=O)OC1=C(c2ccc(Cl)cc2Cl)C(=O)OC12CCCCC2`, the compound was classed as inactive.

For `CNC(=O)CSP(=S)(OC)OC`, the outcome was inactive.

Consider `CN1CSC(=S)N(C)C1`, for which the call was inactive.

With `CC(C)(C)C(O)/C(=C\c1ccc(Cl)cc1Cl)n1cncn1` (stereo not drawn), the compound was called inactive.

Take `Oc1ccc(Cl)cc1Cc1ccccc1`: the compound was classed as inactive.

As for `Cc1cc(C)nc(NC(=O)NS(=O)(=O)c2ccccc2C(=O)OC2COC2)n1`, the outcome was inactive.

Regarding `CC1(C)C(C=C(Cl)Cl)C1C(=O)OC(C#N)c1ccc(F)c(Oc2ccccc2)c1` (stereo not drawn), the compound was classed as inactive.

For `CCOCN(C(=O)CCl)c1c(C)cccc1CC`, the result was inactive.

As for `CCS(=O)(=O)c1cccnc1S(=O)(=O)NC(=O)Nc1nc(OC)cc(OC)n1`, the result was inactive.

Consider `CC[C@H](C)[C@H]1O[C@]2(C=C[C@@H]1C)C[C@@H]1C[C@@H](C/C=C(\C)[C@@H](O[C@H]3C[C@H](OC)[C@@H](O[C@H]4C[C@H](OC)[C@@H](O)[C@H](C)O4)[C@H](C)O3)[C@@H](C)/C=C/C=C3\CO[C@@H]4[C@H](O)C(C)=C[C@@H](C(=O)O1)[C@]34O)O2` (tested in a mixture with another compound), for which the compound was classed as inactive.

`OCCOc1ccccc1`: the result was inactive.

Regarding `CC(C)N(C(=O)COc1nnc(C(F)(F)F)s1)c1ccc(F)cc1`, the call was inactive.

As for `COP(=O)(OC)OC=C(Cl)Cl`, the compound was classed as inactive.

Regarding `O=S1OCC2C(CO1)C1(Cl)C(Cl)=C(Cl)C2(Cl)C1(Cl)Cl` (stereo not drawn), the compound was called inactive.

For the compound `O=C1c2ccccc2C(=O)N1SC(Cl)(Cl)Cl`, the call was inactive.

As for `C[C@H]1[C@H](c2ccc(Cl)cc2)SC(=O)N1C(=O)NC1CCCCC1`, the result was inactive.

As to `Oc1cc(Cl)ccc1Oc1ccc(Cl)cc1Cl`, the compound was classed as inactive.

Take `CCCN(CCOc1c(Cl)cc(Cl)cc1Cl)C(=O)n1ccnc1`: the compound was classed as inactive.

`[2H]C1([2H])[n+]2ccccc2-c2cccc[n+]2C1([2H])[2H]`: the result was inactive.

`CCOc1nc(NC)nc(NC(=O)NS(=O)(=O)c2ccccc2C(=O)OC)n1`: the call was inactive.

As to `Clc1ccccc1-c1nnc(-c2ccccc2Cl)nn1`, the result was inactive.

Turning to `CC(C)(C)C(O)C(Oc1ccc(Cl)cc1)n1cncn1` (stereo not drawn), the compound was classed as inactive.

As to `N#CN`, the call was inactive.

Regarding `COC(=O)c1ccccc1S(=O)(=O)NC(=O)N(C)c1nc(C)nc(OC)n1`, the outcome was inactive.

As to `CNC(=O)Oc1cccc(N=CN(C)C)c1`, the call was inactive.

`COC(=O)c1ccccc1S(=O)(=O)NC(=O)Nc1nc(C)nc(OC)n1`: the result was inactive.

On to `O=[N+]([O-])/N=C1\NCCN1Cc1ccc(Cl)nc1`, for which the result was inactive.

Regarding `O=C(O)C(F)(F)C(F)(F)C(F)(F)C(F)(F)C(F)(F)C(F)(F)C(F)(F)F`, the outcome was inactive.

For `CNC(=O)Oc1ccccc1OC(C)C`, the result was inactive.
